Measured values published in PubChem BioAssay (NCI).
Compounds without any hit were thinned out: in the full panel of roughly 83,000, 20% have a hit.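 Interpretation: 100, growth as untreated; towards 0, rising growth inhibition; 0, no net growth; 0 to -100, cell death. Compounds scoring below 10 were considered active.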 Values without a mark were called inactive. Activity calls are given as the source filed them.

tested on: RPMI-8226 leukemia; assay: NCI-60 one-dose screen, 48 h (100 = growth as untreated, 0 = no growth, -100 = all killed); details: 10 µM unless noted

| SMILES | growth |
| --- | --- |
| COc1cc(-c2cc(-c3nc4cc(Cl)c(Cl)cc4[nH]3)[nH]n2)cc(OC)c1OC | -7.57% (active) |
| CC1(n2nnnc2N2CCCN(c3ncccc3N)CC2)CCC1 | 104% |
| C=CC(=O)N[C@H](Cc1ccc(-c2cc(Cl)cc(Cl)c2)cc1)[C@H](O)[C@@H](O)C(=O)O | 82.7% |
| N#CC1=C(N)Oc2c(sc3c(F)cccc23)C1c1ccc(Cl)cc1 (stereo unspecified) | 10.6% |
| COc1ccccc1CNc1nc(N)nc2[nH]c3ccc(O)cc3c12 | 48.8% |
| CCC(c1ccc(OC)cc1)C(CC)c1ccc(O)c(CN2CCCCC2)c1 (stereo unspecified) | 5.83% (active) |
| C/C(=N\Nc1cc(C)c2cc(C)ccc2n1)c1ccccn1 | -33.4% (active) |
| Cn1cc(-c2csc(-c3c[nH]c4ccccc34)n2)c2cccnc21 | 21.3% |
| Oc1ccc(Nc2ccccc2)cc1 | 97.5% |
| Nc1c(C(=O)Nc2cccc(Cl)c2)sc2ncc(Cl)cc12 | 75% |
| C(=C\c1c[nH]c2ccccc12)/c1ccc2ccccc2n1 | 44.7% |
| COc1ccc(-c2nc3ccccn3c2-c2nc3ccc(Cl)cc3[nH]2)cc1 | 43.7% |
| CC/C(=N/NC(N)=O)c1ccccc1 | 97.8% |
| Cc1ccsc1-c1ccc2c(c1)COC2(CCCN(C)C)c1ccc(F)cc1 (stereo unspecified) | 19% |
| NS(=O)(=O)c1ccc(CCNC(=O)/C=C/c2ccc(Cl)cc2)cc1 | 98.3% |
| Cc1ccc(N(CC(=O)Nc2ccc(S(=O)(=O)N3CCC(N4CCCC4)CC3)cc2)S(=O)(=O)c2ccc(Cl)cc2)cc1 | -3.71% (active) |
